Data published in PubChem BioAssay AID720617 (Broad Institute, 2013).
Results filed as inconclusive are left out. Calls of active or inactive are those of the source.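 How the source made its calls: active means active at all three treatment times, each with half-maximal potency within twice the top valid dose, signal falling; inconclusive means treatment times disagree on the call; inactive means inactive at all three times, including opposite responses.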

Assay: CCRF-CEM leukemia cell cytotoxicity, late-stage follow-up, mechanism study for HRAS target identification, Alamar Blue fluorescence, several timepoints, dry powder (AID 720617)
Conditions: CCRF-CEM viability; activity change: measured here: 8 h treatment viability, at 35 µM, stronger effect = lower value; 48 h, at 35 µM (top of the series)

CCC(=O)N(c1ccc(OC)c(Cl)c1)C(C(=O)NCCc1ccccc1)c1cccs1 (centres undefined)
activity change: 6.85% | outcome: inactive

Cc1onc(C(=O)N2CCN(C(c3ccncc3)c3ccncc3)CC2)c1[N+](=O)[O-]
activity change: -0.515% | outcome: inactive
